KDM5B inhibitor: inhibitors of human KDM5B histone demethylase. Potency, µM (doses to about 57.7 µM), most hits filed as inhibitors. Q9UGL1. KDM5B demethylase, FDH-coupled NADH fluorescence (FDH is formaldehyde dehydrogenase). 220,000 compounds, 2.6% hits; active means well fitted inhibition curve with a large enough effect; further: 0% is about no effect; nearly all actives have a fitted effect of over 70% in size
Target sequence (Q9UGL1 whole entry, looked up): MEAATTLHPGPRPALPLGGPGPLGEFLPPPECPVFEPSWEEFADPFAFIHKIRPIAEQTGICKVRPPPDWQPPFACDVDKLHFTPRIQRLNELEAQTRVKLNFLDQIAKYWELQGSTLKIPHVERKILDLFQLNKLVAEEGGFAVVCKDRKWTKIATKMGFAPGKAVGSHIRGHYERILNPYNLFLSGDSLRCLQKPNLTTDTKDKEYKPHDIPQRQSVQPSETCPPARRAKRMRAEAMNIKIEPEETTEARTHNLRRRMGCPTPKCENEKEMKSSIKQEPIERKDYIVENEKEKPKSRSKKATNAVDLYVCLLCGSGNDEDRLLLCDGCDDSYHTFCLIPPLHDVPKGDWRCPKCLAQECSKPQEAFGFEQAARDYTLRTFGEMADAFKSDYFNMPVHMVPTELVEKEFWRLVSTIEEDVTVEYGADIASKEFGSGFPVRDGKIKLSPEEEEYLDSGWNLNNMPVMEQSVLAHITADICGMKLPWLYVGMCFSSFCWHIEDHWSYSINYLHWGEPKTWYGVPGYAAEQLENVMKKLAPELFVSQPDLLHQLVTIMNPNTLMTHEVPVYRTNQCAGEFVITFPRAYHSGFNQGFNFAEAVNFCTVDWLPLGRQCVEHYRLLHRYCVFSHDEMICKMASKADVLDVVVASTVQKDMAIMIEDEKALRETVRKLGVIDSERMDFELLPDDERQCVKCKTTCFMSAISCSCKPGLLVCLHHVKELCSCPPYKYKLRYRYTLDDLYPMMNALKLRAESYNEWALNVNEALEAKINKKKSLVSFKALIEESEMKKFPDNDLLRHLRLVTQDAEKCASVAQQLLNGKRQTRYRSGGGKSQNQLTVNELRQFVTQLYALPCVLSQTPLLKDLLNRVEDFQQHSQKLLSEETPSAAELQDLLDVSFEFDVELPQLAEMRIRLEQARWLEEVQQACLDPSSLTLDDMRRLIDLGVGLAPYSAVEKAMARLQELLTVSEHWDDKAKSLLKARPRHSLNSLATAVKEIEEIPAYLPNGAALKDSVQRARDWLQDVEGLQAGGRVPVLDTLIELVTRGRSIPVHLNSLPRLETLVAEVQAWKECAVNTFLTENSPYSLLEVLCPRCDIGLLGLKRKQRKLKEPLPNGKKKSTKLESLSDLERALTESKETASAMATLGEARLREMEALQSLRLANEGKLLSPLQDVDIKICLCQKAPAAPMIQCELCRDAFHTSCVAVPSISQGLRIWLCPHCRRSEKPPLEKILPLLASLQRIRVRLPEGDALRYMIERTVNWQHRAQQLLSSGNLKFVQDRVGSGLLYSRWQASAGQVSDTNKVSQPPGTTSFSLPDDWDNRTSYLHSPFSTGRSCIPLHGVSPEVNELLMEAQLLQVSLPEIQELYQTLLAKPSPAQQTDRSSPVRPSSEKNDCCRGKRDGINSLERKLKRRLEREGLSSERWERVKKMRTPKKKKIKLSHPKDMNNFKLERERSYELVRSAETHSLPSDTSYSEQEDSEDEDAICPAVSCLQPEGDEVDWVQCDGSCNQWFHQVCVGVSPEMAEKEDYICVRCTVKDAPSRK
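Compound dilutions met 200 nM (final) KDM5BΔAP for 10 min at room temperature before substrate addition. The substrate mix held 12.5 µM H3K4me3 with cofactors 25 µM α-ketoglutarate and 50 µM Fe²⁺. NADH signal gain over 30 min defined activity.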
Starred values were filed as active, the others as inactive. Many of the other results were omitted from the sample, so hits are more common in it than they were. Potency means the concentration at half of the fitted maximal effect.

Results for COc1cccc(CNC(=O)Cn2cccc2C(=O)c2ccccc2)c1 ?
KDM5B inhibitor: inactive

What do the screens show for `Cc1cn2nc(C(=O)NCCCc3ccccc3)cc2c(=O)[nH]1`?
KDM5B inhibitor: inactive

Results for O=C(CN1C(=O)c2cccc3cccc1c23)Nc1ccccc1Br ?
KDM5B inhibitor: inactive

How did CC1(COc2ccc3[nH]ccc3c2)COc2ccc(C(=O)Nc3cccnc3)cc2N1 (stereo not given) do in these assays?
KDM5B inhibitor: 35µM*

What do the screens show for `CCCCOC(=O)c1ccc(NC2=NS(=O)(=O)c3ccccc32)cc1`?
KDM5B inhibitor: inactive

What do the screens show for `C#CCNC(=O)[C@H]1O[C@H](CCN2CCNCC2)CC[C@@H]1O`?
KDM5B inhibitor: inactive

How did Cc1cn2nc(-c3nc(C4CCCN(C(=O)c5ccccc5F)C4)no3)cc2c(=O)[nH]1 (stereo not given) do in these assays?
KDM5B inhibitor: 28µM*

How did O=C(c1ccccc1)N1CCC(N(Cc2cccnc2)C2CCOCC2)CC1 do in these assays?
KDM5B inhibitor: inactive

What do the screens show for `COc1cc(CN2CCC[C@H]2c2nc(-c3ccc(-c4ccncc4)nc3)no2)cc(OC)c1OC`?
KDM5B inhibitor: inactive

Results for COC(=O)CC1C(=O)NCCN1C(=O)c1n[nH]c2c1CCCC2 (stereo not given) ?
KDM5B inhibitor: inactive

What do the screens show for `CNc1nccnc1-c1ccccc1S(=O)(=O)NC(C)(C)C`?
KDM5B inhibitor: 28µM*

What do the screens show for `O=C(NCc1cccs1)c1ccc(-c2ccccc2)cc1`?
KDM5B inhibitor: inactive

How did COc1ccc(OC)c(NC(=O)c2cc(CN3CCCC3)on2)c1 do in these assays?
KDM5B inhibitor: inactive

What do the screens show for `CC1(C)CN=C(SCc2ccccc2)NC1`?
KDM5B inhibitor: inactive

What do the screens show for `Clc1ccc(CNC2=NCCNC23CCCCCC3)cc1`?
KDM5B inhibitor: inactive

How did COc1ccc(NC(=O)c2ccc3c(c2)NC(C)(COc2ccc4[nH]ccc4c2)CO3)cn1 (stereo not given) do in these assays?
KDM5B inhibitor: 20µM*

How did O=C1Nc2ccc(-c3ccccc3)cc2C(=O)N2CCN(C(=O)c3cccc(F)c3)C[C@H]12 do in these assays?
KDM5B inhibitor: 28µM*

Results for COCC(C)NC(=O)CC1CCCC1 (stereo not given) ?
KDM5B inhibitor: inactive

How did COc1ccc2ccc(OCc3nc(C(=O)N4CCCNC(=O)C4)co3)cc2c1 do in these assays?
KDM5B inhibitor: inactive

Results for O=C1COc2ccc(Oc3ccccc3)nc2CN1CCOc1ccccc1 ?
KDM5B inhibitor: inactive

How did CCOc1ccc(-c2ccnc(N3CCC(NC(C)=O)CC3)n2)cc1C(=O)O do in these assays?
KDM5B inhibitor: 32µM*

What do the screens show for `CC(C)(C)c1ccccc1NC(=O)c1cnc(Cl)c(Cl)c1`?
KDM5B inhibitor: inactive

How did O=C(NCCCN1CCOCC1)c1ccc2c(=O)n(Cc3ccccc3)c(=S)[nH]c2c1 do in these assays?
KDM5B inhibitor: inactive

How did Clc1cccc(Nc2cnc3ccc(N4CCOCC4)nn23)c1 do in these assays?
KDM5B inhibitor: 32µM*

Results for Cc1noc(C)c1-c1cc2c(c(-c3ccc(F)c(Cl)c3)c1)C(=O)N(C)C2 ?
KDM5B inhibitor: inactive

What do the screens show for `Cc1onc(-c2c(F)cccc2Cl)c1C(=O)N=C(N)N1CC(C)OC(C)C1` (stereo not given)?
KDM5B inhibitor: inactive

How did CN(C)c1ccc(C(=O)N2CCN3C(=O)c4cc(Br)ccc4NC(=O)[C@H]3C2)cc1 do in these assays?
KDM5B inhibitor: inactive

What do the screens show for `O=C(Cn1ccn2nc(-c3ccccc3)c(CO)c2c1=O)Nc1ccccc1Cl`?
KDM5B inhibitor: inactive

Results for O=C(c1ncccn1)N1CCNc2cnc(Nc3ccc(-n4ccnc4)cc3)nc2C1 ?
KDM5B inhibitor: inactive

What do the screens show for `CCCOc1nc2ccccc2nc1N1CCC(C(=O)NC(C)c2ccccc2)CC1` (stereo not given)?
KDM5B inhibitor: inactive

What do the screens show for `COc1ccccc1/C=C/C(=O)Nc1nc2n(n1)C(c1ccc(F)cc1)C=C(c1ccccc1)N2` (stereo not given)?
KDM5B inhibitor: inactive

What do the screens show for `COc1ccc(NC(=O)Cc2c[nH]c3ncc(-c4ccccc4)cc23)cc1OC`?
KDM5B inhibitor: inactive

What do the screens show for `Cn1cnc(S(=O)(=O)N2CC[C@@H]3C(=O)NCCCCCCN(Cc4ccncc4)[C@@H]3C2)c1`?
KDM5B inhibitor: inactive

How did CN1CCN(c2ccc3ncc(Nc4ccc5c(c4)OCCO5)n3n2)CC1 do in these assays?
KDM5B inhibitor: inactive

Results for CC(C)CNC(=O)Cc1c[nH]c2ncc(-c3cnn(C)c3)cc12 ?
KDM5B inhibitor: 40µM*

What do the screens show for `Cn1ncc2c(C(=O)N3CCOCC3)cc(-c3cccnc3)nc21`?
KDM5B inhibitor: inactive

What do the screens show for `CC(=O)c1c(C)[nH]c(C(=O)CSc2ccc(Br)cc2)c1C`?
KDM5B inhibitor: inactive

What do the screens show for `O=C1NCc2ccccc2CC12CCN(Cc1cccc(C(F)(F)F)c1)C2` (stereo not given)?
KDM5B inhibitor: inactive

Results for Cc1ccsc1C(=O)N1CCC(n2cc(-c3nc(C4CC4)no3)nn2)C1 (stereo not given) ?
KDM5B inhibitor: inactive

How did COc1ccc(C2CC(=O)N(CC(=O)Nc3ccc4c(c3)OCO4)c3ccccc3S2)cc1OC (stereo not given) do in these assays?
KDM5B inhibitor: inactive

How did Cc1ccc(-c2csc(Nc3ccccn3)n2)cc1C do in these assays?
KDM5B inhibitor: inactive

Results for O=C(NCc1ccc2c(c1)CCN2C(=O)c1ccncc1)c1cccc(F)c1 ?
KDM5B inhibitor: inactive

How did CCOc1ccccc1NC(=O)c1nnn(CC(=O)Nc2ccc(OC)c(OC)c2)c1N do in these assays?
KDM5B inhibitor: inactive

Results for Cc1ccc(NC(=O)c2cc3n(n2)CC(c2ccc(Cl)cc2)OC3)c(Cl)c1 (stereo not given) ?
KDM5B inhibitor: 18µM*

Results for Cc1cccc(CNC(=O)c2c(C)noc2-c2ccc3c(c2)OCO3)c1 ?
KDM5B inhibitor: 32µM*

Results for Cc1cccc(Nc2nc(-c3cc4ccccc4oc3=O)cs2)c1C ?
KDM5B inhibitor: inactive

What do the screens show for `Cn1cc(-c2cnc(Nc3cccnc3)c3c2CCO3)cn1`?
KDM5B inhibitor: inactive

Results for COc1ccc(OC)c(CN2CCCn3nc(C)c(-c4cnccc4C)c32)c1 ?
KDM5B inhibitor: 32µM*

How did Cc1cccc(CC(=O)N2CC(c3nnc(-c4ccncc4)o3)C3(CCOCC3)C2)c1 (stereo not given) do in these assays?
KDM5B inhibitor: inactive

Results for CC(=O)NNC(=O)c1[nH]c2ccc(Cl)cc2c1-c1ccccc1 ?
KDM5B inhibitor: inactive

How did c1cnnc(-c2noc(C3(Cn4cccn4)CC3)n2)c1 do in these assays?
KDM5B inhibitor: inactive

Results for CC(C)c1ccc(S(=O)(=O)N(Cc2ccc(C(=O)NC3CC3)cc2)C2CC2)cc1 ?
KDM5B inhibitor: inactive

How did CCn1c(CO)nnc1C1CC(NC(=O)Cn2cnc3ccccc3c2=O)C1 (stereo not given) do in these assays?
KDM5B inhibitor: inactive

How did CC(C)(C)n1nnnc1C1CC2(CCOCC2)C(=O)N1Cc1ccc(C(F)(F)F)cc1 (stereo not given) do in these assays?
KDM5B inhibitor: inactive

Results for C=CCn1cc2c3c(cccc31)[C@H](CC(C)C)N[C@H](C(=O)N1CCN(C)CC1)C2 ?
KDM5B inhibitor: 22µM*

Results for Cc1cnc(C)c(N2CCC(COc3cnc4c(ccn4CC(N)=O)c3)CC2)n1 ?
KDM5B inhibitor: 35µM*

How did CN1CCN(CCNC(=O)c2cc(-c3ccccc3)cn2C)CC1 do in these assays?
KDM5B inhibitor: inactive

Results for Cc1noc(C)c1-c1cc2c(cc(C)n2C)c(NC2CCN(C)CC2)n1 ?
KDM5B inhibitor: inactive

Bioassay records: PubChem, National Center for Advancing Translational Sciences (NCATS)
